The text below walks through data of PubChem BioAssay.

Test [1] in a line: polyglutamine-triggered caspase-3 activation inhibitors, cell-based (AID 1583). The conditions noted are these: polyglutamine-induced caspase-3 activation, cell assay; stronger effect = higher value;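 tested at 10 µM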.
Test [2] in a line: suppressors of polyQ aggregation in yeast, 75Q-TubU reporter (AID 1593). The conditions noted are these: Yeast 75Q polyglutamine aggregation reporter.
A short description of test [3]: rescue of polyQ-huntingtin neuronal dysfunction in worms, whole organism, C. elegans mechanosensory neurons, N-terminal huntingtin (AID 1599). The conditions noted are these: touch response, stronger effect = higher value.
Test [4] is described as follows: inhibitors of mitochondrial cytochrome c release, biochemical, purified mitochondria (AID 1603).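 Also: mouse liver mitochondria challenged with calcium chloride; signal normalized to the plate average as 100%.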 The note with it: stronger effect = lower value.
Test [5] can be described thus: inhibitors of polyQ protein aggregation (AID 1604). The conditions noted are these: polyglutamine-induced protein aggregation inhibition assay; stronger effect = higher value; tested at 2.5 µM.
Test [6] deals with Aerobactin synthetase IucA (Klebsiella pneumoniae). Description: IucA aerobactin synthetase inhibitors, biochemical, Tocris library, absorbance (AID 1345561; call rule not given here;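 also: 100% = enzyme without compound and 0% = no enzyme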). The conditions noted are these: purified IucA enzyme assay, absorbance (OD) read-out; stronger effect = lower value;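 tested at 8 µM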.
A short description of test [7]: circadian clock period modulators, cell-based, LOPAC library, luminescence reporter (AID 2774; call rule not given here;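 also: values are relative to mean of DMSO wells on each plate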). The conditions noted are these: circadian reporter cells, at 7 µM, actives lie on both sides.
Test [8] has as its system Hepatitis C virus NS3 helicase. Briefly: HCV NS3 helicase inhibitors, primary screen, biochemical, fluorescence polarization, LOPAC1280 library (AID 687035; in the data active = inhibition above about 37%). The note with it: Purified HCV NS3 helicase, Cy5-dT15 ssDNA binding fluorescence polarization; stronger effect = higher value; concentration not given here.
The nature of test [9]: Cy5 fluorescence quenching or enhancement artefacts, artefact control for HCV NS3 helicase inhibitor project, biochemical, LOPAC1280 (AID 687037; call rule not given here). The conditions noted are these: Cy5-DNA-NS3h complex fluorescence interference counterscreen.
The nature of test [10]: phospholipid biosynthesis inhibitors in animal cells, primary screen, cell-based, LOPAC library, screen 4 (AID 1347384; call rule not given here). The note with it: phospholipid biosynthesis inhibition screen, at 10 µM.
Test [11] in a line: hESC survival regulators, cell-based (AID 493140; call rule not given here;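 also: cells exposed to compounds for four days before counting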). The note with it: human embryonic stem cell survival screen; stronger effect = higher value.
Test [12] can be described thus: LFS_MB_1R medulloblastoma cell growth inhibition, synergistic combos for chromothripsis tumors, cisplatin or BGB combos (AID 1671452).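 Also: cells exposed for 96 hours before readout.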 The note with it: LFS_MB_1R medulloblastoma cells, stronger effect = higher value.
A short description of test [13]: CRL2098 osteosarcoma cell growth inhibition, synergistic combos for chromothripsis tumors, BGB or cisplatin IC20 combos (AID 1671454).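 Also: cells exposed for 96 h before readout; 0% = vehicle DMSO and 100% = killing by high DMSO.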 The conditions noted are these: CRL2098 osteosarcoma cells, drug combinations, stronger effect = higher value.
Test [14] is described as follows: HD-MB03 medulloblastoma cell growth inhibition, synergistic combos for chromothripsis tumors, BGB or cisplatin IC20 combos (AID 1671455; in the data active = inhibition above about 83%;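 also: 0% = vehicle DMSO and 100% = high DMSO as cytotoxic control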). The note with it: HD-MB03 medulloblastoma cells, stronger effect = higher value.
Test [15] in a line: UWB1.289 ovarian carcinoma cell growth inhibition, synergistic combos for chromothripsis tumors, BGB or cisplatin combos (AID 1671456).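 Also: cells exposed to compound for four days; 0% = vehicle DMSO and 100% = killing by high DMSO.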 The note with it: UWB1.289 ovarian carcinoma cells, stronger effect = higher value.
Test [16] in a line: LFS_MB_2R medulloblastoma cell growth inhibition, synergistic combos for chromothripsis tumors, cisplatin combos (AID 1671457).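 Also: cells exposed to compound for four days before readout.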 The note with it: LFS_MB_2R medulloblastoma cells, stronger effect = higher value.
Test [17] is described as follows: UWB1.289_BRCA1 ovarian cancer growth, cell-based, BGB or cisplatin combinations (AID 1671459). The note with it: UWB1.289 BRCA1 ovarian carcinoma, drug combinations, stronger effect = higher value.
Test [18] can be described thus: human astrocyte viability loss, single and combined drugs, cytotoxicity control for chromothriptic childhood tumor combination screen, cell-based, BGB or cisplatin IC20 combos (AID 1671460).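 Also: cells exposed to compounds for 96 hours before viability readout; 0% = vehicle and 100% = killing control.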 The note with it: Human astrocytes, drug combinations, stronger effect = higher value.
Where [19] appears, read: measured here: combination with BGB IC40, at 0.05 µM.
Setting [20] is: measured here: combination with cisplatin, at 0.5 µM.
The mark [21] stands for this setting: measured here: combination with cisplatin, at 5 µM.
Setting [22] is: measured here: combination with BGB at IC20, at 0.5 µM.
Setting [23] is: measured here: combination with cisplatin at IC20, at 0.5 µM.
The mark [24] stands for this setting: measured here: combo with BGB at IC20, at 0.5 µM.
The mark [25] stands for this setting: measured here: combo with cisplatin at IC20, at 0.5 µM.
[26] abbreviates: measured here: inhibition with BGB combination, at 0.05 µM.
The mark [27] stands for this setting: measured here: inhibition with cisplatin combination, at 0.05 µM.
Setting [28] is: BGB combination, concentration series, at 5 µM.
The mark [29] stands for this setting: cisplatin combination, concentration series, at 5 µM.
Setting [30] is: measured here: combo with BGB IC20, at 0.5 µM.
Setting [31] is: measured here: combo with cisplatin IC20, at 0.5 µM.

Where “and” joins values, the source holds several entries; their conditions need not be identical. Identical values can stand only once. For some of these results: Potency and affinity values are given separately. Some structures have more than one record in an assay (separate samples or runs), and their calls can disagree. Calls of active or inactive are those of the source. Rule as the data show it, unless noted: active = inhibition above about 80%; inactive = the rest.

With `NC(Cc1cc(I)c(Oc2ccc(O)c(I)c2)c(I)c1)C(=O)O` (stereo not given), in test [1], the inhibition stood at 2%. This molecule had a score in test [2] of 1.27. This molecule displayed a rescue above control in test [3] of -0.14. Further, the cytochrome c release ratio in [4] stood at 4.78. In test [5], the inhibition of aggregation was found to be 79.3%.
On to `C=C1/C(=C\C=C2/CCC[C@]3(C)[C@@H]([C@H](C)/C=C/[C@@H](O)C4CC4)CC[C@@H]23)C[C@@H](O)C[C@@H]1O`, for which the remaining activity in test [6] was 98% (inactive).
As to `O=c1[nH]c2ccccc2c2ccccc12`, the period change in test [7] is 0.13 h (inactive). Besides, the inhibition in [8] was -3% (inactive). In addition, in test [9], the fluorescence ratio (interference) was 1 (inactive). Further, the outcome in [10] was inactive.
Take `CN(C)[C@@H]1C(=O)C(C(=O)NCN2CCCC2)=C(O)[C@@]2(O)C(=O)C3=C(O)c4c(O)cccc4[C@@](C)(O)C3CC12` (stereo not given in full): the survival in test [11] is 2.5 (inactive).
On to `CO[C@H]1/C=C/O[C@@]2(C)Oc3c(C)c(O)c4c(O)c(c(C=NN5CCN(C)CC5)c(O)c4c3C2=O)NC(=O)/C(C)=C\C=C\[C@H](C)[C@H](O)[C@@H](C)[C@@H](O)[C@@H](C)[C@H](OC(C)=O)[C@@H]1C`, for which the inhibition was -13.7% (inactive) in test [12] (at 0.5 µM); -25.4% in test [12] (setting [19]); 34.7% in test [12] (setting [20]); 6.61% in test [12] (setting [21]); -28.2% (inactive) in test [13] (at 0.5 µM); -20.5% in [13] (setting [22]). Moreover, the inhibition in [13] (setting [23]) is -57.4%; in [14] (at 0.5 µM) it was -2.23% (inactive); in [14] (setting [24]), -1.06%; in test [14] (setting [25]), -3.79%; in test [15] (at 0.5 µM) it was 6.08% (inactive); in [15] (setting [26]), 0.522%. The inhibition was -2.06% in [15] (setting [27]); -16.1% (inactive) in test [16] (at 0.5 µM); -10.3% in test [16] (setting [20]); 19.4% in [16] (setting [21]); 33.9% in [17] (setting [28]); 4.15% (inactive) in test [17] (at 0.5 µM). Also, the inhibition was 22% in [17] (setting [29]), -6.54% (inactive) in test [18] (at 0.5 µM), -11% in test [18] (setting [30]) and -7.29% in test [18] (setting [31]).
As for `O=c1[nH]c(=O)n(C2CC(O)C(CO)O2)cc1F` (stereo not given), the inhibition was -19.6% (inactive) and -23.9% (inactive) in test [12] (at 0.5 µM); 8.22% and -31% in [12] (setting [19]); 23.3% and -25.8% in test [12] (setting [20]); -7.39% and -26.1% in [12] (setting [21]); -50.2% (inactive) and -54% (inactive) in test [13] (at 0.5 µM); -11.9% and -25.4% in test [13] (setting [22]). Further, the inhibition in test [13] (setting [23]) was -87.1% and -79.9%; in test [14] (at 0.5 µM) it was 75.2% (inactive) and 82.3% (active); in [14] (setting [24]), 72.8% and 77.8%; in test [14] (setting [25]) it was 79.4% and 87.9%; in [15] (at 0.5 µM) it was 11% (inactive) and 22.1% (inactive); in test [15] (setting [26]), -37.3% and -7.93%. Moreover, the inhibition in test [15] (setting [27]) is -10.2% and -15.2%; in test [16] (at 0.5 µM), -6.08% (inactive) and -22.6% (inactive); in test [16] (setting [20]), -26% and -30.3%; in [16] (setting [21]), -20.5% and -22.8%; in test [17] (setting [28]) it was 17.5% and 50.3%; in test [17] (at 0.5 µM), 15.2% (inactive) and 29.3% (inactive). Further, the inhibition in [17] (setting [29]) is 55.7% and 77.6%; in test [18] (at 0.5 µM) it was 17.4% (inactive) and 30.8% (inactive); in [18] (setting [30]), 14.4% and 24.7%; in test [18] (setting [31]), 5.72% and 15.6%.

The term inhibition denotes the drop in the measured response relative to a control, in per cent. As a reminder, the remaining activity is the signal under treatment as a percentage of the control signal.
